# Measured values: PubChem BioAssay (NCI)
# This is part of a sample that, as a whole, favours compounds with a hit. Of some 79,000 tested, about 15% had one in any assay. Unmarked numbers belong to inactive results. Active and inactive are the calls of the source. No stated cut-off is given here; in the data, active means growth inhibition above about 70%; inactive means the rest.
# Experiments:
# [1] = NCI Yeast Anticancer Drug Screen. Data for the rad50 strain (AID 155);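 further: 0% = growth of vehicle-only cultures of the same strain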; settings: S. cerevisiae rad50 strain growth inhibition, hits give high values
# Procedure, shortened: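 Growth of the mutant yeast was measured after compound exposure and referenced to vehicle-treated cultures.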
# [2] = NCI Yeast Anticancer Drug Screen. Data for the mec2-1 strain (AID 157); settings: S. cerevisiae mec2-1 strain, hits give high values
# Procedure, shortened: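 Mutant yeast (mec2-1) grown with compound; growth inhibition relative to vehicle control reported.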
# [3] = NCI Yeast Anticancer Drug Screen. Data for the sgs1 mgt1 strain (AID 161);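 further: 0% = growth of cultures given vehicle only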; settings: S. cerevisiae sgs1 mgt1 strain, hits give high values
# Procedure, shortened: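 Percent growth inhibition was derived by comparing compound-exposed mutant yeast with vehicle-exposed cultures. The strain carries alterations in DNA damage repair.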
# [4] = NCI Yeast Anticancer Drug Screen. Data for the cln2 rad14 strain (AID 165);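 further: 0% = growth equal to vehicle treated cultures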; settings: S. cerevisiae cln2 rad14 strain, hits give high values
# Procedure, shortened: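 Readout is yeast growth inhibition versus vehicle-treated controls, using a strain with cln2 and rad14 alterations exposed to compound.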
# [5] = NCI Yeast Anticancer Drug Screen. Data for the bub3 strain (AID 167); settings: S. cerevisiae bub3 mutant strain, hits give high values
# Procedure, shortened: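 Whole-cell yeast assay. The mutant strain was incubated with compounds, and growth inhibition was determined by comparison with vehicle-treated cells.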
# [6] = NCI Yeast Anticancer Drug Screen. Data for the mlh1 rad18 strain (AID 175); settings: S. cerevisiae mlh1 rad18 strain growth inhibition, hits give high values
# Procedure, shortened: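 Genetically defined yeast (DNA repair-deficient) exposed to compounds; growth inhibition determined relative to vehicle.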
# [7] = at 5.0 µM (retest, dose inferred, filed as 0.5)
# [8] = at 50.0 µM (retest, dose inferred, filed as 5.0)
Structure (SMILES),"growth inhibition [1, 7]","growth inhibition [1, 8]",growth inhibition ([1]; at 50.0 µM),"growth inhibition [2, 7]","growth inhibition [2, 8]",growth inhibition ([2]; at 50.0 µM),"growth inhibition [3, 7]","growth inhibition [3, 8]",growth inhibition ([3]; at 50.0 µM),"growth inhibition [4, 7]","growth inhibition [4, 8]",growth inhibition ([4]; at 50.0 µM),"growth inhibition [5, 7]","growth inhibition [5, 8]",growth inhibition ([5]; at 50.0 µM),"growth inhibition [6, 7]","growth inhibition [6, 8]",growth inhibition ([6]; at 50.0 µM)
O=C(O/N=C1/CCC/C1=C\c1ccccc1)c1ccccc1,33%,97% (active),96.5% (active),46%,99% (active),98.2% (active),78% (active),99% (active),98.8% (active),25%,98% (active),97% (active),15%,99% (active),96.3% (active),57%,98% (active),98.3% (active)
O=C(Nc1ccc(F)cc1)ON=C1CCCCC1,56%,99% (active),90.2% (active),46%,100% (active),92.3% (active),56%,99% (active),91.5% (active),33%,99% (active),90.8% (active),45%,66%,91.1% (active),69%,99% (active),90.4% (active)
C=C(C)C(=O)OC1CC2=CC(CC3(C)OC3C3OC(=O)C(=C)C13)OC2=O (configuration not stated),1%,19%,88.8% (active),3%,37%,87% (active),4%,35%,57.6%,8%,15%,30.5%,1%,43%,78.8% (active),4%,51%,50.5%
Cc1ccc2c(c1)[n+]([O-])c(N)c(C#N)[n+]2[O-],0%,97% (active),68.5%,-22%,98% (active),25.8%,-16%,97% (active),36.3%,-26%,98% (active),15.8%,-31%,97% (active),29.4%,-48%,96% (active),62.4%
CC(C)(C)c1ccc(CN2CCN(C(c3ccccc3)c3ccc(Cl)cc3)CC2)cc1 (configuration not stated),20%,52%,15.7%,5%,17%,1.45%,27%,81% (active),-10.8%,-4%,21%,-8%,42%,73% (active),-4.4%,35%,61%,52.5%
O=[N+]([O-])c1ccc(Cc2nc3ccccc3s2)cc1,32%,82% (active),36.8%,27%,95% (active),14.2%,47%,96% (active),6.3%,32%,53%,22.4%,41%,97% (active),65.4%,52%,93% (active),30.9%
CC(C)C(=O)OCC(C)(C)C1OCC(C)(C)C(C(C)C)O1 (configuration not stated),11%,-9%,-5.55%,97% (active),5%,-3.85%,12%,3%,-1.55%,-19%,-6%,9%,98% (active),0%,1.15%,88% (active),-13%,4.85%
Cc1cccc2c1C1OC(=O)C3CCC=C2C31 (configuration not stated),-146%,-134%,30.4%,-49%,-55%,53.9%,-56%,-58%,12.8%,-45%,-39%,64.9%,-41%,-52%,28.1%,-107%,-101%,41.8%
OC1(C2c3ccccc3-c3ccccc32)c2ccccc2-c2ccccc21,66%,90% (active),94.4% (active),38%,94% (active),80.7% (active),45%,94% (active),94.3% (active),11%,90% (active),52.1%,28%,92% (active),81.1% (active),84% (active),93% (active),94.6% (active)
NCCCSc1ccc(Br)cc1,-10%,13%,9.6%,-4%,-5%,34.3%,-4%,47%,20.1%,0%,17%,35.1%,-22%,-21%,8.3%,-4%,13%,8.5%
CCOC1(OCC)Oc2c(Cl)c(Cl)c(Cl)c(Cl)c2OC1(OCC)OCC,11%,97% (active),98.3% (active),13%,98% (active),98.9% (active),12%,96% (active),98.5% (active),16%,97% (active),97.4% (active),13%,97% (active),98% (active),14%,96% (active),98.7% (active)
Cc1cc(I)cc(I)c1O,8%,55%,75.5% (active),2%,34%,80.7% (active),7%,33%,55.3%,4%,4%,-7.85%,1%,33%,67.3%,10%,62%,86.3% (active)
N#Cc1snc2sc(=O)sc12,99% (active),100% (active),99.5% (active),100% (active),99% (active),99.7% (active),100% (active),100% (active),99.5% (active),99% (active),100% (active),99.2% (active),100% (active),99% (active),99.2% (active),100% (active),99% (active),99.5% (active)
C[n+]1c(-c2ccc(/C=N/NC(=O)C(=O)N/N=C/c3ccc(-c4cn5ccccc5[n+]4C)cc3)cc2)cn2ccccc21,59%,95% (active),89.8% (active),63%,97% (active),92.1% (active),69%,98% (active),88.6% (active),28%,91% (active),84.7% (active),64%,98% (active),91% (active),70% (active),98% (active),89.5% (active)
CN(C)N=Nc1ccc(Cl)c2ncccc12,3%,-2%,0.2%,-2%,-2%,2.1%,0%,2%,-2.45%,-2%,-5%,64.2%,-2%,1%,-4.15%,-2%,7%,6.75%
CSc1ccc2c(c1)S[S@@](=O)N2,-5%,55%,35.9%,-11%,61%,1.45%,9%,34%,56.6%,-16%,33%,18.3%,5%,96% (active),51.4%,-3%,38%,62.5%
NC(N)=N/N=C/c1ccc([N+](=O)[O-])o1,11%,22%,66%,4%,13%,49%,3%,16%,70.2% (active),3%,7%,25.2%,6%,39%,28.7%,10%,23%,61.4%
CCC(C(=O)C(C)C(O)C(C)CCc1ccc(C)c(O)c1C(=O)O)C1OC(CC)(C2CCC(O)(CC)C(C)O2)CC1C (configuration not stated),28%,96% (active),88.2% (active),56%,98% (active),90.7% (active),40%,97% (active),90% (active),73% (active),98% (active),89.2% (active),64%,98% (active),88.7% (active),28%,97% (active),88.2% (active)
Nc1ccc2c(SCCSc3c4ccccc4nc4cc(N)ccc34)c3ccccc3nc2c1,25%,81% (active),56%,20%,62%,33%,28%,76% (active),52.6%,6%,28%,-8.65%,1%,-14%,-6.05%,23%,46%,29.9%
